Source: PubChem BioAssay (NCI)
This is part of a sample that, as a whole, favours compounds with a hit. Of some 83,000 tested, about 20% had one in any assay.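 Each cell line was grown in a 96-well plate and treated with one concentration of compound for 48 hours. Values below 10 were considered active.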 Values without a mark were called inactive. Activity calls are given as the source filed them.

The compounds below were run on HCT-15 colon (assay: NCI-60 one-dose screen, 48 h (100 = growth as untreated, 0 = no growth, -100 = all killed)). Settings: 10 µM unless noted.

Row | SMILES | growth
1 | O=C(/C=C/c1ccc(Oc2ccc(Br)cc2)cc1)c1ccc(Br)cc1 | 98.5%
2 | CO[C@H](C(=O)[C@@H](O)[C@@H](C)O)[C@@H]1Cc2cc3cc(O[C@H]4C[C@@H](O[C@H]5C[C@@H](O)[C@H](O)C(C)O5)[C@H](O)C(C)(O)O4)cc(O)c3c(O)c2C(=O)[C@H]1O[C@H]1C[C@@H](O[C@H]2C[C@@H](O[C@H]3C[C@@H](OC)[C@H](O)C(C)O3)[C@@H](O)C(C)O2)[C@H](O)C(C)O1 (some centres not stated) | 92.8%
3 | FC(F)(F)Oc1cccc(-c2cnc3ccc(-c4ccncc4)nn23)c1 | 8.36% (active)
4 | O=S(=O)(Nc1cc(Sc2cccc3cccnc23)c(O)c2ccccc12)c1ccccc1 | 12.2%
5 | Cc1ccc(-c2nc(SCc3nc4cc(Cl)c(Cl)cc4[nH]3)[nH]c(=O)c2C#N)cc1 | 104%
6 | CN(C)S(=O)(=O)Oc1ccc(-c2sc3cc(OS(=O)(=O)N(C)C)ccc3c2C(=O)c2ccc(OCCN3CCCCC3)cc2)cc1 | 34.2%
7 | COc1ccc(C2=NN(C(C)=O)C(c3cn(-c4ccccc4)nc3-c3ccc(Cl)cc3)C2)cc1 (configuration not stated) | 17.1%
8 | O=C(CSc1nnc(-c2cc(-c3ccccc3)nc3ccccc23)n1-c1ccccc1)Nc1ccc(C(=O)/C=C/c2ccc(Cl)cc2)cc1 | 73.5%
9 | CCOC(=O)C(=Cc1ccc(-c2ccccc2)cc1)C(=O)OCC | 13.3%
10 | Cc1ccc(S(=O)(=O)N2CCC(=O)c3ccccc32)cc1 | 42.9%
11 | COc1ccccc1N(C(C)=O)C1=C(Cl)C(=O)c2ccccc2C1=O | 4.27% (active)
12 | C=C(C)[C@@H]1CC[C@]2(C(N)=O)CC[C@]3(C)[C@H](CC[C@@H]4[C@@]5(C)CC[C@H](OCCC#N)C(C)(C)[C@@H]5CC[C@]43C)[C@@H]12 | 80.9%
13 | CN(C)CCCC1(c2ccc(F)cc2)OCc2cc(-c3cc4ccccc4s3)ccc21 (configuration not stated) | -49% (active)
14 | [2H]C([2H])([2H])Oc1ccc(F)cc1/C=C/C(=O)/C=C(/C=C/c1cc(F)ccc1OC([2H])([2H])[2H])OB(F)F | 63.8%
15 | COc1ccc(/C(C)=C(/c2ccc(OCCCN(C)C)cc2)c2ccc(OC(=O)c3ccccc3)cc2)cc1 | 63%
16 | Cc1ccc2c(=O)cc(C(=O)Nc3sc4c(c3C(=O)NCc3cccnc3)CCCC4)oc2c1C | 103%

Row | SMILES | growth
17 | CCCCCCCC/C=C\CCCCCCCCOc1ccc(CC(=O)NCC[N+]2(C)CCOCC2)cc1 | 90.8%
18 | O=C1/C(=C/c2ccc(F)cc2)CN(C(=O)C(Cl)Cl)C/C1=C\c1ccc(F)cc1 | -57.9% (active)
19 | COc1ccc(Nc2ncccc2/C=C/C(=O)c2cc(OC)c(OC)c(OC)c2)cc1 | -57.2% (active)
20 | O=C(Cc1cccc(OC(F)(F)F)c1)Nc1ccc(CCCCc2nnc(NC(=O)Cc3ccccn3)s2)nn1 | 89.6%
21 | C=C1C(=O)O[C@H]2[C@H]1CC/C(COC(=O)/C=C\C(=O)NCc1ccc(Cn3c(=O)sn(CCCl)c3=O)cc1)=C\CC[C@@]1(C)O[C@@H]21 | 44.8%
22 | CNC(=O)c1ccccc1Nc1nc(Nc2cc(OC)c(OC)c(OC)c2)ncc1Br | 3.34% (active)
23 | Cc1ccc(C=C2C(=O)NC(=O)NC2=O)cc1 | 104%
24 | O=C(CN1CCCCCC1)Nc1nc2ccc(NCc3ccc(Cl)cc3)cc2s1 | 99.2%
25 | COc1ccc(C(=O)Cn2c(C(=O)c3ccc(Cl)cc3)nc3ccccc32)cc1 | 33.6%
26 | C#CCO[C@H]1CC(CC#C)(CC#C)C(=O)[C@@H]2[C@H]1[C@H]1C[C@@H]3[C@@]4(C)CCC[C@@](C)(C(=O)OC)[C@@H]4CC[C@@]23C=C1C(C)C | 98.2%
27 | Fc1ccc2[nH]cc(-c3nc(-c4c[nH]c5ccncc45)cs3)c2c1 | -50% (active)
28 | O=C(CSc1nc(-c2ccccc2)cc(=O)[nH]1)Nc1nc(-c2ccccc2)cs1 | 89.7%
29 | O=C1/C(=C2\SC(=S)N(C3CC3)C2=O)SC(=S)N1C1CC1 | 101%
30 | COc1ccc(Cn2cc3c(c2-c2ccccc2)CCc2cnoc2-3)cc1 | 16.7%
31 | Cc1nn(-c2ccccc2)c(N)c1N=C1NC(=O)/C(=C/c2ccc(Br)cc2)S1 | 81.5%
32 | CN(C)c1ccc(/C=C(\C#N)c2cc3ccccc3[nH]2)cc1 | 23.6%
